Measured values: article PMC7862700, “An all-to-all approach to the identification of sequence-specific readers for epigenetic DNA modifications on cytosine”

How the values were obtained:
Test in all cases: DAPPL (digital affinity profiling via proximity ligation, sequencing); 10 mM Tris-HCl pH 7.5, 50 mM NaCl, 1 mM DTT, 4% glycerol, room temperature, 30 min; GST-TFs on glutathione beads, 16-mer random dsDNA library, 0.1% formaldehyde crosslink after washing; high values mean tight binding
[1] = target: T1, FLI1 (Homo sapiens, UniProt Q01543 1-452); conditions: protein: recombinant; tags: N-terminal GST; dsDNA, one strand shown
T1 sequence: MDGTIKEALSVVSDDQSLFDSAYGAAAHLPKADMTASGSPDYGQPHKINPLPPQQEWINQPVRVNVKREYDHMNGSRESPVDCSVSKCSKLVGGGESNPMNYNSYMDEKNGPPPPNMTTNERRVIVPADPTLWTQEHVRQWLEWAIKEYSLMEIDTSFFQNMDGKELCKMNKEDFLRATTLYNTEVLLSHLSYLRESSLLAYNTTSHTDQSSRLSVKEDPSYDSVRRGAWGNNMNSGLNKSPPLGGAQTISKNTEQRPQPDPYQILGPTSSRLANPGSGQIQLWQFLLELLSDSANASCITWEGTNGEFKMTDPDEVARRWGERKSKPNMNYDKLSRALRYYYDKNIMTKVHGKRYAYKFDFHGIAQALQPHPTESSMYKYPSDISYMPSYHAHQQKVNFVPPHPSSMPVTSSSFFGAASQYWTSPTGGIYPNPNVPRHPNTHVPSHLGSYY
In short: (§1)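 A tag-only sample was pooled with DNA-barcoded human transcription factors that had been expressed in yeast as GST fusions and captured on glutathione beads. The pools were incubated for 30 min at room temperature with 200 nmole of a random double-stranded 16-mer DNA library in Tris/NaCl/DTT/glycerol buffer, then washed, crosslinked with 0.1% formaldehyde, proximity-ligated (BsaI/T4 ligase, 1 h, 37 °C), PCR-amplified and sequenced on an Illumina NextSeq500. Binding signal is each hexamer's read frequency for a factor divided by its frequency for the tag-only sample.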

[2] = target: T2, ELK1 (Homo sapiens, UniProt P19419 1-428); conditions: protein: recombinant; tags: N-terminal GST; dsDNA, one strand shown
T2 sequence: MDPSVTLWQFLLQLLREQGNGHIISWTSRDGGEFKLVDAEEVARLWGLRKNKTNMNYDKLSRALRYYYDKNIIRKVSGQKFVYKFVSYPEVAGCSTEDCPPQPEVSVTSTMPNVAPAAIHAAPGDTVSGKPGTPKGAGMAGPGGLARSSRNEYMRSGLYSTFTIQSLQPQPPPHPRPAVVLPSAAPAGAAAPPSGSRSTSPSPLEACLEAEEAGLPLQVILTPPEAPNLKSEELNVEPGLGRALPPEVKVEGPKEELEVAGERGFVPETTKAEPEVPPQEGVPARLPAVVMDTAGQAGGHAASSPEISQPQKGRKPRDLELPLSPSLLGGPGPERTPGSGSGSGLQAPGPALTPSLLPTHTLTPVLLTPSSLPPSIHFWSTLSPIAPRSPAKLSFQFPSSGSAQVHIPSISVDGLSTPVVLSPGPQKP
In short: as §1

[3] = target: T3, GABPA (Homo sapiens, UniProt Q06546 1-454); conditions: protein: recombinant; tags: N-terminal GST; dsDNA, one strand shown
T3 sequence: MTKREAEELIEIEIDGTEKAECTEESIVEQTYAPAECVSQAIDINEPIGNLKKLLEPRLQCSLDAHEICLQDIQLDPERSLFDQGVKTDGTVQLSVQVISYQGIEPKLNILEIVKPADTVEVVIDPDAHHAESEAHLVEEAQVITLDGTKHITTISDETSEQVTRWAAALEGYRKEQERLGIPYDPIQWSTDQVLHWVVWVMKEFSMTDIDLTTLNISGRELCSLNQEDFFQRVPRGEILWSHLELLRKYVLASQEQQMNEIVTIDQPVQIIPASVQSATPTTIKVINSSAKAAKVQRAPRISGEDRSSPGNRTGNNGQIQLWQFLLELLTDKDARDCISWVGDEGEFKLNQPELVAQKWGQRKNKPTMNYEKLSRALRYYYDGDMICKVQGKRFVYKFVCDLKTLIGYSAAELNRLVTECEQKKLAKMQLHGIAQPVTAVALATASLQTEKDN
In short: as §1

[4] = target: T4, ERG (Homo sapiens, UniProt P11308 1-479); conditions: protein: recombinant; tags: N-terminal GST; dsDNA, one strand shown
T4 sequence: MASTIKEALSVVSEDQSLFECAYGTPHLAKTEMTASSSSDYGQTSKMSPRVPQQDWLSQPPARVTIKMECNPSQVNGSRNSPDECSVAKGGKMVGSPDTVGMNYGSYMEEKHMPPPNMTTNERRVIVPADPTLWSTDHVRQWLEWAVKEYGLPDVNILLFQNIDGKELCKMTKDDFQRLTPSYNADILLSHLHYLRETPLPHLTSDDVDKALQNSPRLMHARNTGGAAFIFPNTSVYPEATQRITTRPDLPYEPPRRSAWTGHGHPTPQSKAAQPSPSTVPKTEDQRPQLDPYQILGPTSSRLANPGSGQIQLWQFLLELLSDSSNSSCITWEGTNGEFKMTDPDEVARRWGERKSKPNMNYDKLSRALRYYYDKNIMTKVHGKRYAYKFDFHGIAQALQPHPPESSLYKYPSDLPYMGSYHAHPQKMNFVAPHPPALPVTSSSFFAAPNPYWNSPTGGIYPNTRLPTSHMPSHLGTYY
In short: as §1

[5] = target: ELF1 (Homo sapiens, UniProt P32519 1-619); conditions: protein: recombinant; tags: N-terminal GST; dsDNA, one strand shown
ELF1, sequence (P32519 whole entry): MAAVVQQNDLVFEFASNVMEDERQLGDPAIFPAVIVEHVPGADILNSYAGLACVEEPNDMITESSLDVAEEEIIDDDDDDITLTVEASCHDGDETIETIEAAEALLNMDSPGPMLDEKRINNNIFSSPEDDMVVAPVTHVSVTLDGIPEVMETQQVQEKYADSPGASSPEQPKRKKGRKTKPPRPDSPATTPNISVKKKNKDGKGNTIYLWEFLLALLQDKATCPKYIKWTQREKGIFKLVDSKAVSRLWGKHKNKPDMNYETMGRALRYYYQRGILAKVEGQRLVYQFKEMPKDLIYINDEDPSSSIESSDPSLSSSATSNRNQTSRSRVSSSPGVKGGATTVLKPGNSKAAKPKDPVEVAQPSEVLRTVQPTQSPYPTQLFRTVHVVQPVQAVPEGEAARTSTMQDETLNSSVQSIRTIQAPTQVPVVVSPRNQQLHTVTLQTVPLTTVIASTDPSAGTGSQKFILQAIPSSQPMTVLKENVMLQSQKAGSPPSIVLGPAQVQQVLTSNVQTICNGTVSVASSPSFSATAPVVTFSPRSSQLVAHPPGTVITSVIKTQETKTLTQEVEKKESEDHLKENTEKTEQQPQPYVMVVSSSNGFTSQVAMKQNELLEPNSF
In short: as §1

[6] = target: T5, EHF (Homo sapiens, UniProt Q9NZC4 1-300); conditions: protein: recombinant; tags: N-terminal GST; dsDNA, one strand shown
T5 sequence: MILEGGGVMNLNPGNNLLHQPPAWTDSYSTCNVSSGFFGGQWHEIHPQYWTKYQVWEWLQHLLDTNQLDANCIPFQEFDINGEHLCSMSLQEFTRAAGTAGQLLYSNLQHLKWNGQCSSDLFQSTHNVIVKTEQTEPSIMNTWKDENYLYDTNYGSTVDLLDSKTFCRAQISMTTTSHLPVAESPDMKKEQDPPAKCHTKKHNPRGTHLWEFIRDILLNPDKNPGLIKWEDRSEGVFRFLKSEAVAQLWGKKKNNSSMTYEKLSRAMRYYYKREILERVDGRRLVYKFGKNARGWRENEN
In short: as §1

[7] = target: SPIB (Homo sapiens, UniProt Q01892 1-262); conditions: protein: recombinant; tags: N-terminal GST; dsDNA, one strand shown
SPIB, sequence (Q01892 whole entry): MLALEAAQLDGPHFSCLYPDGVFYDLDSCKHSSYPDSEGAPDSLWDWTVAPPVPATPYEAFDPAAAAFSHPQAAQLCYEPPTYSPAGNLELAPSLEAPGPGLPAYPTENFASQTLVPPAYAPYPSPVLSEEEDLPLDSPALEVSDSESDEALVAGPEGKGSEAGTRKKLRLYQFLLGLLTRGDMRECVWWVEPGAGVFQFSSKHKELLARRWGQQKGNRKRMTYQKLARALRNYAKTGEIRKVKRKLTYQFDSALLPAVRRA
In short: as §1

[8] = target: T6, FEV (Homo sapiens, UniProt Q99581 1-238); conditions: protein: recombinant; tags: N-terminal GST; dsDNA, one strand shown
T6 sequence: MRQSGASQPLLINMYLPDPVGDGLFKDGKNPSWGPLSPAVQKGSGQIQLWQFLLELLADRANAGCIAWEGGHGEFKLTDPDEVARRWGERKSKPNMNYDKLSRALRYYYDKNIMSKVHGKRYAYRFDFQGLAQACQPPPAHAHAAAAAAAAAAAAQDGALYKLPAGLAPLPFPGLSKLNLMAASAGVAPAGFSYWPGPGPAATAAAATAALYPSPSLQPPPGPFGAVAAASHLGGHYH
In short: as §1

[9] = target: ETV5 (Homo sapiens, UniProt P41161 1-510); conditions: protein: recombinant; tags: N-terminal GST; dsDNA, one strand shown
ETV5, sequence (P41161 whole entry): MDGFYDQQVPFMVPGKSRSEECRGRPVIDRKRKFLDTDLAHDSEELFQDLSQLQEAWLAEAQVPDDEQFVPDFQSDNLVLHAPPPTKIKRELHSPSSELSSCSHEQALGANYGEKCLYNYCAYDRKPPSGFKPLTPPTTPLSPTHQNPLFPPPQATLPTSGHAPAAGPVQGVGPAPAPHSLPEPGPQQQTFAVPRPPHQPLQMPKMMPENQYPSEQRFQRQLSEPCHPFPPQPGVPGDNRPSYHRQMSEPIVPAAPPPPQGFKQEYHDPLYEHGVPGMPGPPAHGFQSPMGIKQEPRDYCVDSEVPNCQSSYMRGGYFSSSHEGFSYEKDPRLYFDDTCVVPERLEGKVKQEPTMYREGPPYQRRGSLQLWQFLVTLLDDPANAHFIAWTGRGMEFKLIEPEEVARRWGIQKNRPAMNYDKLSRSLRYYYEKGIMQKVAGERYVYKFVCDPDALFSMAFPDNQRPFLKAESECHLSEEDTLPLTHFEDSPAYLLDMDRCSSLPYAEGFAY
In short: as §1

[10] = target: HSF1 (Homo sapiens, UniProt Q00613 1-529); conditions: protein: recombinant; tags: N-terminal GST; chain copies: 3; dsDNA, one strand shown
HSF1, sequence (Q00613 whole entry): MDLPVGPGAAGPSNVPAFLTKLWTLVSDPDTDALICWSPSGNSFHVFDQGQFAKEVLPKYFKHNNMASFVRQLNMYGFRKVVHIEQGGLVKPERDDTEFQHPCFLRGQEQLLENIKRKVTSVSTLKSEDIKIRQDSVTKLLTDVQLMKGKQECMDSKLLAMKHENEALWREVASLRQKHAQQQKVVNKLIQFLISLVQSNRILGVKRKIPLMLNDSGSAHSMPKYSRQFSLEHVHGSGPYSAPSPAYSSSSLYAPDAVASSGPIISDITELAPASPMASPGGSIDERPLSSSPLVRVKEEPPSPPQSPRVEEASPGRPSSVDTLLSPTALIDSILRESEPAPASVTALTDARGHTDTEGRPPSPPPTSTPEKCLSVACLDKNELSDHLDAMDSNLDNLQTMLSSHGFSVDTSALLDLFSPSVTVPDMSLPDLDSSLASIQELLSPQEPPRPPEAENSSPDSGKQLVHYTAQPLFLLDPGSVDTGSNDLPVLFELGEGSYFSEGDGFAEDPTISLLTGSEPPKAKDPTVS
In short: as §1

[11] = target: T7, SPIC (Homo sapiens, UniProt Q8N5J4 1-248); conditions: protein: recombinant; tags: N-terminal GST; dsDNA, one strand shown
T7 sequence: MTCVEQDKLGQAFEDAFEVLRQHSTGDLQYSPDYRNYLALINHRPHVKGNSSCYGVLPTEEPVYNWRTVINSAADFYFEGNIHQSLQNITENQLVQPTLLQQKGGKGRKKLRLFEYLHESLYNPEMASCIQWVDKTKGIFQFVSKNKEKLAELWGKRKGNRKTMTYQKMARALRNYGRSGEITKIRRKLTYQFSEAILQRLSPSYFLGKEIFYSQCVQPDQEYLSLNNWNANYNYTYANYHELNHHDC
In short: as §1

[12] = target: ELF4 (Homo sapiens, UniProt Q99607 1-663); conditions: protein: recombinant; tags: N-terminal GST; dsDNA, one strand shown
ELF4, sequence (Q99607 whole entry): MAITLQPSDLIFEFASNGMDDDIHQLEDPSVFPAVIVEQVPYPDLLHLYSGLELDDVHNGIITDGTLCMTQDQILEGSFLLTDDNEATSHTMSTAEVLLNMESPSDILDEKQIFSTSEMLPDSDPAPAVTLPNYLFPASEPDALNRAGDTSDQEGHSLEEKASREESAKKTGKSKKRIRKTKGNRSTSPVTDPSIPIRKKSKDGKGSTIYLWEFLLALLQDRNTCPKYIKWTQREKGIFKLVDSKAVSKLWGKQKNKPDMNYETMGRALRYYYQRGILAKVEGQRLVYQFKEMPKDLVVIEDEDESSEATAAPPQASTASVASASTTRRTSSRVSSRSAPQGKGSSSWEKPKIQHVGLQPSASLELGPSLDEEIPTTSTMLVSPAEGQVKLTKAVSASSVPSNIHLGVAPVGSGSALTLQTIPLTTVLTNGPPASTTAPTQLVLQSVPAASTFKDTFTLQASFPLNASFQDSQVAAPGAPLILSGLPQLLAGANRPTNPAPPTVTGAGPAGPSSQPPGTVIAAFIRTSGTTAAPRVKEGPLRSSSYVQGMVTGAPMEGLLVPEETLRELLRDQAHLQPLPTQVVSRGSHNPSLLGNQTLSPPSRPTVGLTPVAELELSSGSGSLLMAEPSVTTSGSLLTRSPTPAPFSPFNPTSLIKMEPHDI
In short: as §1

[13] = target: T8, ELK4 (Homo sapiens, UniProt P28324-2 1-405); conditions: protein: recombinant; tags: N-terminal GST; dsDNA, one strand shown
T8 sequence: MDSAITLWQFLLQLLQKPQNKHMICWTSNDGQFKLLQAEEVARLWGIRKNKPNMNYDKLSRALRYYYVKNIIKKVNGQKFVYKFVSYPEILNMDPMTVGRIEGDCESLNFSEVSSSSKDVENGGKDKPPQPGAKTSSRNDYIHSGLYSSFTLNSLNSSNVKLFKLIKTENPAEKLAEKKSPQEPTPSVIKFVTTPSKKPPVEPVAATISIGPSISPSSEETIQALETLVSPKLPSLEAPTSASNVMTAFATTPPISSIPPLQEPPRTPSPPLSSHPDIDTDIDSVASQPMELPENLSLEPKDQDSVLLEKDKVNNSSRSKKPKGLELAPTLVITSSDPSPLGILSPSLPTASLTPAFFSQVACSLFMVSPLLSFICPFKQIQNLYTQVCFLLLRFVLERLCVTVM
In short: as §1

[14] = target: T9, ETV2 (Homo sapiens, UniProt O00321 1-342); conditions: protein: recombinant; tags: N-terminal GST; dsDNA, one strand shown
T9 sequence: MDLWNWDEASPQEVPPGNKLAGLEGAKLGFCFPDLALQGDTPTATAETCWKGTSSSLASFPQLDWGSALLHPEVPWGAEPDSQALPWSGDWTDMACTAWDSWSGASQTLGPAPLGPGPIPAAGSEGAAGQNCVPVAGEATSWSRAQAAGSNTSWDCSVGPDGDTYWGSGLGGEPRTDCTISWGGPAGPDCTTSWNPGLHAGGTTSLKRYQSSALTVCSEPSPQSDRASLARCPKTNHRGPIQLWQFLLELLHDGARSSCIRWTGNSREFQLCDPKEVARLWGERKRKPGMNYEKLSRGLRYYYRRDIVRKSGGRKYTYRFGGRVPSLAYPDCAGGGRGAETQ
In short: as §1

[15] = target: T10, ELF3 (Homo sapiens, UniProt P78545 1-371); conditions: protein: recombinant; tags: N-terminal GST; dsDNA, one strand shown
T10 sequence: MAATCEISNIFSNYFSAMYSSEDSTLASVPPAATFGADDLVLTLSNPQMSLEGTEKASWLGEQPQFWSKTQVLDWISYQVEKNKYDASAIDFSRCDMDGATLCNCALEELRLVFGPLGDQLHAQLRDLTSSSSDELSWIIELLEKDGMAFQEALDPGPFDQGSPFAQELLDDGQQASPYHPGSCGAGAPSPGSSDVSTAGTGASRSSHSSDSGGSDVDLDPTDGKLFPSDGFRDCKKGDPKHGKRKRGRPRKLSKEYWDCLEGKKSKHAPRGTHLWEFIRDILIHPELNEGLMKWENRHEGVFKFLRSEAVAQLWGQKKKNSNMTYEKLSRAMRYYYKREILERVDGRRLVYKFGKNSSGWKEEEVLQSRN
In short: as §1

[16] = target: CRX (Homo sapiens, UniProt O43186 1-299); conditions: protein: recombinant; tags: N-terminal GST; dsDNA, one strand shown
CRX, sequence (O43186 whole entry): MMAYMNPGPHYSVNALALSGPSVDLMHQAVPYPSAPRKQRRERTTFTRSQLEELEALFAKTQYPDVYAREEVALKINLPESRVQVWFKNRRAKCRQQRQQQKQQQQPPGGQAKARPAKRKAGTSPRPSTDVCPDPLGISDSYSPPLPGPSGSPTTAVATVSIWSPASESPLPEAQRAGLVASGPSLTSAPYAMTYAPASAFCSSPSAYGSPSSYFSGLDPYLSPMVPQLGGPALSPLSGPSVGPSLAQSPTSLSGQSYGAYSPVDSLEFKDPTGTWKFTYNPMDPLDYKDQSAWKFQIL
In short: as §1

[17] = target: ETV1 (Homo sapiens, UniProt P50549 1-477); conditions: protein: recombinant; tags: N-terminal GST; dsDNA, one strand shown
ETV1, sequence (P50549 whole entry): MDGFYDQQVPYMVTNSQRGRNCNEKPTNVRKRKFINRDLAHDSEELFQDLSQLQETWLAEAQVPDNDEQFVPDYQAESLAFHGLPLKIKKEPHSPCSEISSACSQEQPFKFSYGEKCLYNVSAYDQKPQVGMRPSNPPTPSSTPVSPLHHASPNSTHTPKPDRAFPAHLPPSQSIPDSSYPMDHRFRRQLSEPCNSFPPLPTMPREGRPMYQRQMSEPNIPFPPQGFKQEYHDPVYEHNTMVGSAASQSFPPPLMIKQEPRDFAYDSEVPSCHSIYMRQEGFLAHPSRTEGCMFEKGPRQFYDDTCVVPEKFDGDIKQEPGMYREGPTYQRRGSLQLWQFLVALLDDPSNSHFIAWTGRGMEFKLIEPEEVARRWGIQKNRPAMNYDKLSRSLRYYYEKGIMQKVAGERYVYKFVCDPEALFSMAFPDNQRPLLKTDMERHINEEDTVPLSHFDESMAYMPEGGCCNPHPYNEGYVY
In short: as §1

[18] = target: SPI1 (Homo sapiens, UniProt P17947 1-270); conditions: protein: recombinant; tags: N-terminal GST; dsDNA, one strand shown
In short: as §1

Sequence	binding signal [1]	binding signal [2]	binding signal [3]	binding signal [4]	binding signal [5]	binding signal [6]	binding signal [7]	binding signal [8]	binding signal [9]	binding signal [10]	binding signal [11]	binding signal [12]	binding signal [13]	binding signal [14]	binding signal [15]	binding signal [16]	binding signal [17]	binding signal [18]
TTGAGC	1.22 fold enrichment (6-mer frequency, TF over GST control)	1.01 fold enrichment (6-mer frequency, TF over GST control)	1.17 fold enrichment (6-mer frequency, TF over GST control)	1.12 fold enrichment (6-mer frequency, TF over GST control)	1.02 fold enrichment (6-mer frequency, TF over GST control)	1.06 fold enrichment (6-mer frequency, TF over GST control)	1.11 fold enrichment (6-mer frequency, TF over GST control)	1 fold enrichment (6-mer frequency, TF over GST control)	1.03 fold enrichment (6-mer frequency, TF over GST control)	1.03 fold enrichment (6-mer frequency, TF over GST control)	1.18 fold enrichment (6-mer frequency, TF over GST control)	1.06 fold enrichment (6-mer frequency, TF over GST control)	1.04 fold enrichment (6-mer frequency, TF over GST control)	1.07 fold enrichment (6-mer frequency, TF over GST control)	1.13 fold enrichment (6-mer frequency, TF over GST control)	1.28 fold enrichment (6-mer frequency, TF over GST control)	1.1 fold enrichment (6-mer frequency, TF over GST control)	–
TCTGTG	1.17 fold enrichment (6-mer frequency, TF over GST control)	1.14 fold enrichment (6-mer frequency, TF over GST control)	1.18 fold enrichment (6-mer frequency, TF over GST control)	1.07 fold enrichment (6-mer frequency, TF over GST control)	1.12 fold enrichment (6-mer frequency, TF over GST control)	1.13 fold enrichment (6-mer frequency, TF over GST control)	1.14 fold enrichment (6-mer frequency, TF over GST control)	1.07 fold enrichment (6-mer frequency, TF over GST control)	1.08 fold enrichment (6-mer frequency, TF over GST control)	1.05 fold enrichment (6-mer frequency, TF over GST control)	1.34 fold enrichment (6-mer frequency, TF over GST control)	1.2 fold enrichment (6-mer frequency, TF over GST control)	1.21 fold enrichment (6-mer frequency, TF over GST control)	1.1 fold enrichment (6-mer frequency, TF over GST control)	1.07 fold enrichment (6-mer frequency, TF over GST control)	1.09 fold enrichment (6-mer frequency, TF over GST control)	1.16 fold enrichment (6-mer frequency, TF over GST control)	1.14 fold enrichment (6-mer frequency, TF over GST control)
